From PubChem BioAssay (NCI)
This is part of a sample that, as a whole, favours compounds with a hit. Of some 79,000 tested, about 15% had one in any assay. Activity calls are given as the source filed them. No stated cut-off is given here; in the data, active means growth inhibition above about 70%; inactive means the rest.

Legend:
[1] = NCI Yeast Anticancer Drug Screen. Data for the wt1 strain (AID 149);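 further: 0% = growth of vehicle-treated wt1 cultures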; conditions: S. cerevisiae wt1 strain (SPY 50644) growth inhibition, hits give high values
Method in brief: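 Vehicle-normalised growth inhibition; strain wt1; compound exposure.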

[2] = NCI Yeast Anticancer Drug Screen. Data for the rad50EPP+ strain (AID 151);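 further: 0% = growth of vehicle-treated control cultures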; conditions: S. cerevisiae rad50 mutant strain, hits give high values
Method in brief: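 Growth inhibition read against vehicle controls in rad50EPP+ yeast, a strain altered in DNA damage repair, after compound exposure.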

[3] = NCI Yeast Anticancer Drug Screen. Data for the mgt1 strain (AID 153); conditions: S. cerevisiae mgt1 mutant growth inhibition, hits give high values
Method in brief: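 mgt1 yeast grown with test compound; read-out is growth inhibition versus vehicle-treated cultures.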

[4] = NCI Yeast Anticancer Drug Screen. Data for the rad50 strain (AID 155);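 further: 0% = growth of vehicle-only cultures of the same strain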; conditions: S. cerevisiae rad50 strain growth inhibition, hits give high values
Method in brief: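 A DNA repair-deficient yeast mutant serves as the test organism; compound-induced growth inhibition is calculated against vehicle-treated cells.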

[5] = NCI Yeast Anticancer Drug Screen. Data for the mec2-1 strain (AID 157); conditions: S. cerevisiae mec2-1 strain, hits give high values
Method in brief: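 Yeast mec2-1 mutant treated with compound. Readout: growth inhibition vs vehicle controls.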

[6] = NCI Yeast Anticancer Drug Screen. Data for the rad14 strain (AID 159);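 further: 0% = growth of vehicle-treated control cultures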; conditions: S. cerevisiae rad14 strain growth inhibition, hits give high values
Method in brief: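 Vehicle-treated cultures served as the baseline for growth inhibition of a DNA repair-mutant yeast strain exposed to each compound.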

[7] = NCI Yeast Anticancer Drug Screen. Data for the sgs1 mgt1 strain (AID 161);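 further: 0% = growth of cultures given vehicle only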; conditions: S. cerevisiae sgs1 mgt1 strain, hits give high values
Method in brief: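 Inhibition of yeast growth, normalised to vehicle-treated controls, is reported for a strain bearing genetic alterations in DNA damage repair.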

[8] = NCI Yeast Anticancer Drug Screen. Data for the CLN2oe strain (AID 163);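 further: 0% = growth of vehicle-only control cultures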; conditions: S. cerevisiae CLN2oe strain, hits give high values
Method in brief: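 Read-out: yeast growth inhibition, expressed relative to vehicle-only controls. The strain bears an engineered cell-cycle alteration.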

[9] = NCI Yeast Anticancer Drug Screen. Data for the cln2 rad14 strain (AID 165);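 further: 0% = growth equal to vehicle treated cultures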; conditions: S. cerevisiae cln2 rad14 strain, hits give high values
Method in brief: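 cln2 rad14 yeast strain; compound exposure; growth inhibition read vs vehicle controls.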

[10] = NCI Yeast Anticancer Drug Screen. Data for the bub3 strain (AID 167); conditions: S. cerevisiae bub3 mutant strain, hits give high values
Method in brief: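 Inhibition values come from growth of compound-treated mutant yeast normalised to vehicle-treated controls.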

[11] = NCI Yeast Anticancer Drug Screen. Data for the wt2 strain (AID 169);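 further: 0% = growth of vehicle-treated yeast cultures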; conditions: S. cerevisiae wt2 strain growth inhibition, hits give high values
Method in brief: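 Read-out: growth inhibition versus vehicle-treated control cultures after compound exposure of the yeast strain.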

[12] = NCI Yeast Anticancer Drug Screen. Data for the mlh1 strain (AID 171);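 further: 0% = growth of vehicle-treated control cultures of the same strain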; conditions: S. cerevisiae mlh1 strain growth inhibition, hits give high values
Method in brief: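 Read-out: growth inhibition versus vehicle controls. Strain: engineered yeast with a defined DNA repair or cell cycle defect, compound-treated.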

[13] = NCI Yeast Anticancer Drug Screen. Data for the sgs1 strain (AID 173);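 further: 0% = growth of vehicle-only control cultures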; conditions: S. cerevisiae sgs1 mutant, hits give high values
Method in brief: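 Read-out: yeast growth inhibition relative to vehicle controls, following compound exposure of a strain with a defined DNA repair/cell cycle alteration.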

[14] = NCI Yeast Anticancer Drug Screen. Data for the mlh1 rad18 strain (AID 175); conditions: S. cerevisiae mlh1 rad18 strain growth inhibition, hits give high values
Method in brief: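 Yeast w/ defined DNA-repair lesions; compound exposure; growth vs vehicle controls → % inhibition.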

[15] = NCI Yeast Anticancer Drug Screen. Data for the rad18 strain (AID 177); conditions: S. cerevisiae rad18 mutant growth inhibition, hits give high values
Method in brief: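 Readout: growth inhibition vs vehicle controls. Cells: genetically altered yeast strain, DNA repair defect.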

[16] = at 5.0 µM (retest, dose inferred, filed as 0.5)
[17] = at 50.0 µM (retest, dose inferred, filed as 5.0)

Measured: growth inhibition

Cc1ccc(N(C=O)c2c([N+](=O)[O-])cc([N+](=O)[O-])c3c2=[N+]([O-])CN=3)cc1
active: [1]; at 33.0 µM 89% | [1]; at 100.0 µM 98% | [2]; at 11.0 µM 84% | [2]; at 33.0 µM 95% | [2]; at 100.0 µM 97% | [3]; at 33.0 µM 96% | [3]; at 100.0 µM 98% | [4]; at 33.0 µM 92% | [4]; [17] 83% | [4]; at 50.0 µM 71.5% | [4]; at 100.0 µM 98% | [5]; at 33.0 µM 95% | [5]; [17] 91% | [5]; at 100.0 µM 98% | [6]; at 33.0 µM 94% | [6]; at 100.0 µM 97% | [7]; [17] 84% | [8]; at 33.0 µM 95% | [8]; at 100.0 µM 98% | [9]; [17] 81% | [10]; at 33.0 µM 72% | [10]; [17] 98% | [10]; at 100.0 µM 97% | [11]; at 33.0 µM 90% | [11]; at 100.0 µM 98% | [12]; at 33.0 µM 94% | [12]; at 100.0 µM 98% | [13]; at 33.0 µM 89% | [13]; at 100.0 µM 98% | [14]; [17] 98% | [15]; at 33.0 µM 91% | [15]; at 100.0 µM 98%
inactive: [1]; at 1.2 µM 3% | [1]; at 3.7 µM 23% | [1]; at 11.0 µM 20% | [2]; at 1.2 µM 35% | [2]; at 3.7 µM 51% | [3]; at 1.2 µM 10% | [3]; at 3.7 µM -1% | [3]; at 11.0 µM 52% | [4]; at 1.2 µM 9% | [4]; at 3.7 µM 18% | [4]; [16] 13% | [4]; at 11.0 µM 25% | [5]; at 1.2 µM 8% | [5]; at 3.7 µM 19% | [5]; [16] 6% | [5]; at 11.0 µM 32% | [5]; at 50.0 µM 27.6% | [6]; at 1.2 µM -15% | [6]; at 3.7 µM 1% | [6]; at 11.0 µM 30% | [7]; [16] 12% | [7]; at 50.0 µM 58.8% | [8]; at 1.2 µM -3% | [8]; at 3.7 µM 8% | [8]; at 11.0 µM 34% | [9]; [16] 28% | [9]; at 50.0 µM 31.6% | [10]; at 1.2 µM -1% | [10]; at 3.7 µM 5% | [10]; [16] 38% | [10]; at 11.0 µM 19% | [10]; at 50.0 µM 11% | [11]; at 1.2 µM 9% | [11]; at 3.7 µM 17% | [11]; at 11.0 µM 46% | [12]; at 1.2 µM -1% | [12]; at 3.7 µM 6% | [12]; at 11.0 µM 48% | [13]; at 1.2 µM 16% | [13]; at 3.7 µM 21% | [13]; at 11.0 µM 51% | [14]; [16] 12% | [14]; at 50.0 µM 41.3% | [15]; at 1.2 µM 0% | [15]; at 3.7 µM 14% | [15]; at 11.0 µM 47%
